Screening results from PubChem.
GPT2 inhibitor = Primary qHTS assay for inhibitors of Glutamate pyruvate transaminase 2 (GPT2) | Alanine aminotransferase 2 (Homo sapiens), Q8TD30 | Recombinant GPT2, coupled pyruvate oxidase/HRP Amplex Red fluorescence | Potency, µM (top dose mostly 57.7 µM), for the others: at the highest dose activity change, negative = inhibition, hits mostly inhibitors | 0.25% of 100,000 active | AID 1671188, 2021; further: potency means the concentration at half of the fitted maximal effect; on the % scale 0 is the no-effect control and ±100 the full control effect; nearly all actives have a fitted effect of over 60% in size
Target sequence (Q8TD30 whole entry, looked up): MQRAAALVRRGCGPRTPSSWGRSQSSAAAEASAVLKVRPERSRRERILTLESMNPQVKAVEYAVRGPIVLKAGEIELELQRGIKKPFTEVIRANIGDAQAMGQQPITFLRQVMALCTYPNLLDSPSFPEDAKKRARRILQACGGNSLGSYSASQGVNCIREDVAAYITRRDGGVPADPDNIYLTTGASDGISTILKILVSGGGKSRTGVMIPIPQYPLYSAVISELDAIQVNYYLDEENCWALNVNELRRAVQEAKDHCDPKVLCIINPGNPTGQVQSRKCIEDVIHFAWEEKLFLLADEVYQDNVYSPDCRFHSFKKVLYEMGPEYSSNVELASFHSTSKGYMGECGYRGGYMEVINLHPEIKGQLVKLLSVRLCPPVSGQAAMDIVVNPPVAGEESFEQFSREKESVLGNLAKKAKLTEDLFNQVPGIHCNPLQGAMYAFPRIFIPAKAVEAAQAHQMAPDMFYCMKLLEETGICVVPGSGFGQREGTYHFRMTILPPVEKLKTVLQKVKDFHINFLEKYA
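Fluorescence read-out: pyruvate from GPT2 turnover coupled to pyruvate oxidase, HRP and Amplex Red (0.2mM ThPP, 0.2U/mL PO and HRP, 50uM Amplex final). Substrates 250uM a-KG, 2mM L-alanine; enzyme 10ng/uL; 30 min RT.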
GPT2 conf = Confirmatory qHTS assay for inhibitors of Glutamate pyruvate transaminase 2 (GPT2); shares compounds with GPT2 inhibitor; GPT2 enzyme, coupled Amplex Red pyruvate fluorescence; Potency, µM, usual class: inhibitors; 90% of 95 active; AID 1671187, 2021
The depositor's hits bear a star; [ ] = remark or other dose. The full list was thinned out, with hits kept by preference. The call rests on the fitted dose curve; in most records, active means well fitted inhibition curve with a large enough effect; inconclusive means small, poorly fitted or top-dose-only effect; inactive means flat fitted curve, though single readings scatter.

Results for O=C(CCC[C@H]1NC[C@@H]2C[C@H]1CN(Cc1ccccc1)C2)NC1CCN(Cc2ccccc2)CC1 ?
GPT2 inhibitor: inactive

What do the screens show for `O=C(CCC[C@H]1NC[C@@H]2C[C@H]1CN(Cc1ccccc1)C2)Nc1ccc(N2CCOCC2)cc1`?
GPT2 inhibitor: 7.08µM*; GPT2 conf: 4.85*

What do the screens show for `C[C@H](Cn1cnc2c(N)ncnc21)OCP(=O)(O)O`?
GPT2 inhibitor: inactive

What do the screens show for `Cc1ccc(CNC(=O)c2ccc3c(c2)CN(Cc2ccc(N(C)C)cc2)CCO3)cc1`?
GPT2 inhibitor: -0.2%

Results for COCC(=O)N[C@@H]1CN(Cc2cccc(OC)n2)CC[C@@H]1c1nc(C)no1 ?
GPT2 inhibitor: 2.9%

Results for COc1cc(C(=O)N2CCc3c(nc(C)nc3N(C)C)C2)cc(OC)c1OC ?
GPT2 inhibitor: -0.7%

How did C[C@@H]1CN(C(=O)Cn2ccc(=O)[nH]c2=O)C[C@@]1(O)C1CCC1 do in these assays?
GPT2 inhibitor: inactive

What do the screens show for `COc1cccc(C(=O)Nc2cc(-c3ccncc3)nn2-c2ccccc2)c1`?
GPT2 inhibitor: 2.8%

Results for O=C(CCC[C@H]1NC[C@@H]2CC1CN(Cc1ccccc1)C2)NCCCN1CCOCC1 ?
GPT2 inhibitor: inactive

What do the screens show for `Fc1ccccc1CN1CCNc2cc(Nc3ccccc3)ncc2C1`?
GPT2 inhibitor: -11.5%[88.5 µM]

What do the screens show for `CC(C)n1nc(-c2cc3cc(O)ccc3[nH]2)c2c(N)ncnc21`?
GPT2 inhibitor: 8.91µM*

Results for O=C(NCCN1CCOCC1)c1c[nH]c2ncccc12 ?
GPT2 inhibitor: -4.3%[88.5 µM]
